“And” between values parts separate entries of the source, which are not always exact repeats. Identical values can stand only once. A structure can be active in one record and inactive in another. The source made the active and inactive calls. How the source made its calls: active means hit-call score of the fitted dose curve at least 0.9, where 1 is the maximum; inactive means score below 0.9.

Assay [1] in a line: BSK_BT_PBMCCytotoxicity: PBMC Cytotoxicity Assessment in the BioMAP Diversity Plus: BT Assay (AID 2284225).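 Further: PBMC viability measured by Alamar Blue dye reduction fluorescence.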 To be noted: primary human B cells with PBMC. An outline of the steps:
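PBMC (75,000/well) pretreated with compound 1 h, then activated with SEB and TSST-1 (20 ng/mL each final), incubated 90 h; Alamar Blue added 6 h, fluorescence read at 546/580 nm. Fitted relative to DMSO.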

Read-out in assay [2]: Secreted IgG (sIgG), gene 3500
The assay is described as follows: BSK_BT_sIgG: BioMAP Diversity Plus: BT Assay for Secreted IgG (sIgG) Biomarker Activity (AID 2284226). To be noted: primary human B cells with PBMC. In short, it runs like this:
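Read-out: ELISA for secreted IgG after 24 h of chemical exposure in a B cell plus PBMC co-culture. Values reflect upward-direction fitting against DMSO negative controls.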

Assay [3] in a line: BSK_BT_Bcell_Proliferation: Viability Assessment in the BioMAP Diversity Plus: BT Assay for B cell Proliferation (AID 2284227). To be noted: primary human B cells with PBMC. In short, it runs like this:
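Using a human primary B cell–PBMC co-culture, the assay measures total protein by sulforhodamine B absorbance as a gauge of proliferation after 72 h. Analysis followed the positive fitting direction with DMSO as baseline.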

Read-out in assay [4]: Interleukin 6 (IL6), IL6 (gene 3569)
Kind of assay: BSK_BT_xIL6: BioMAP Diversity Plus: BT Assay for Interleukin 6 (IL6) Biomarker Activity (AID 2284228). The following applies: primary human B cells with PBMC. An outline of the steps: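 Human B cell/PBMC co-culture; secreted IL-6 quantified by Luminex xMAP 24 h after chemical dosing, fitted relative to DMSO. Parallel PBMC viability by Alamar Blue after 1 h pretreatment, 20 ng/mL SEB and TSST-1, 90 h incubation.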

Read-out in assay [5]: Interleukin 17A (IL17A), IL17A (gene 3605)
Kind of assay: BSK_BT_xIL17A: BioMAP Diversity Plus: BT Assay for Interleukin 17A (IL17A) Biomarker Activity (AID 2284229). The following applies: primary human B cells with PBMC. An outline of the steps:
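Co-culture of human B cells and PBMC, dosed for 24 h in 96-well format. Secreted IL-17A measured with Luminex xMAP; gain-direction fitting against DMSO as baseline.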

Read-out in assay [6]: Tumor necrosis factor (Homo sapiens) (UniProt P01375)
The assay is described as follows: BSK_BT_xTNFa: BioMAP Diversity Plus: BT Assay for Tumor necrosis factor alpha (TNF-alpha) Biomarker Activity (AID 2284230). The following applies: primary human B cells with PBMC. An outline of the steps:
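Endpoint derived in the positive direction versus DMSO vehicle. Cells: B cells together with PBMC, exposed 24 h before TNF-alpha in the medium was read on the Luminex xMAP platform.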

Read-out in assay [7]: Vascular cell adhesion molecule 1 (VCAM1), VCAM1 (gene 7412)
The assay is described as follows: BSK_MyoF_VCAM1: BioMAP Diversity Plus: MyoF Assay for Vascular cell adhesion molecule 1 (VCAM1) Biomarker Activity (AID 2284231). The following applies: primary human lung fibroblasts. In short, it runs like this: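 Primary human lung fibroblasts (BioMAP MyoF system) dosed with chemical, VCAM-1 measured by ELISA 24 hours later. Fitted in the positive direction against DMSO; parallel SRB staining assessed cytotoxicity.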

Read-out in assay [8]: Collagen I, COL1A1 (gene 1277)
Kind of assay: BSK_MyoF_CollagenI: BioMAP Diversity Plus: MyoF Assay for Collagen I Biomarker Activity (AID 2284238). The following applies: primary human lung fibroblasts. In short, it runs like this: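 Primary human lung fibroblasts (MyoF system) treated 24 h; Collagen I quantified by ELISA and fitted in positive direction against DMSO. Parallel SRB total-protein staining assessed overt cytotoxicity.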

Read-out in assay [9]: Collagen III, COL3A1 (gene 1281)
The assay is described as follows: BSK_MyoF_CollagenIII: BioMAP Diversity Plus: MyoF Assay for Collagen III Biomarker Activity (AID 2284239). To be noted: primary human lung fibroblasts. In short, it runs like this:
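Primary human lung fibroblasts (BioMAP MyoF system) exposed 24 h. Collagen III measured by ELISA; positive-direction fit relative to DMSO.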

Read-out in assay [10]: Interleukin 17F (IL17F), IL17F (gene 112744)
Kind of assay: BSK_BT_xIL17F: BioMAP Diversity Plus: BT Assay for Interleukin 17F (IL17F) Biomarker Activity (AID 2284243). The following applies: primary human B cells with PBMC. In short, it runs like this:
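Human PBMC co-cultured with B cells, compound exposure 24 h; secreted IL-17F quantified by Luminex xMAP, referenced to DMSO control. PBMC viability measured in parallel by Alamar Blue reduction.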

Read-out in assay [11]: Actin alpha 1 (ACTA1), ACTA1 (gene 58)
Kind of assay: BSK_MyoF_ACTA1: BioMAP Diversity Plus: MyoF Assay for Actin alpha 1 (ACTA1) Biomarker Activity (AID 2284244). To be noted: primary human lung fibroblasts. In short, it runs like this: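 Lung fibroblasts, human primary, 24 h compound exposure → a-SMA ELISA. Positive-direction fit vs DMSO control.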

Read-out in assay [12]: Interleukin 2 (IL2), IL2 (gene 3558)
The assay is described as follows: BSK_BT_xIL2: BioMAP Diversity Plus: BT Assay for Interleukin 2 (IL2) Biomarker Activity (AID 2284245). To be noted: primary human B cells with PBMC. In short, it runs like this: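 B cell + PBMC co-culture (human primary), compound added, 24 h incubation; secreted IL-2 measured multiplexed on Luminex xMAP; gain-of-signal fit vs DMSO.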

Read-out in assay [13]: Basic fibroblast growth factor (bFGF), FGF2 (gene 2247)
The assay is described as follows: BSK_MyoF_bFGF: BioMAP Diversity Plus: MyoF Assay for Basic fibroblast growth factor (bFGF) Biomarker Activity (AID 2284246). To be noted: primary human lung fibroblasts. In short, it runs like this: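 ELISA-measured bFGF level serves as the read-out, taken 24 h after chemical dosing of human lung fibroblasts. Values represent signal gain over the DMSO negative control.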

Read-out in assay [14]: Collagen IV, COL4A1 (gene 1282)
The assay is described as follows: BSK_MyoF_CollagenIV: BioMAP Diversity Plus: MyoF Assay for Collagen IV Biomarker Activity (AID 2284247). The following applies: primary human lung fibroblasts. In short, it runs like this: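 Steps: dose human lung fibroblasts; culture 24 h; quantify Collagen IV by ELISA; fit increase versus DMSO control. Parallel SRB total-protein staining (0.1% SRB after 10% TCA fixation, 560 nm) tracks overt cytotoxicity.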

Read-out in assay [15]: Monokine induced gamma interferon (MIG), CXCL9 (gene 4283)
The assay is described as follows: BSK_KF3CT_MIG: BioMAP Diversity Plus: KF3CT Assay for Monokine induced gamma interferon (MIG) Biomarker Activity (AID 2284248). To be noted: primary human keratinocytes with fibroblasts. An outline of the steps:
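Human keratinocyte–foreskin fibroblast co-culture; MIG measured by ELISA 24 h after chemical dosing, fitted upward versus DMSO. Cytotoxicity was assessed in parallel cultures by SRB total-protein staining read at 560 nm.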

Read-out in assay [16]: Vascular cell adhesion molecule 1 (VCAM1), VCAM1 (gene 7412)
The assay is described as follows: BSK_BF4T_VCAM1: BioMAP Diversity Plus: BF4T Assay for Vascular cell adhesion molecule 1 (VCAM1) Biomarker Activity (AID 2284249). The following applies: primary human bronchial epithelial cells with fibroblasts. An outline of the steps:
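Human bronchial epithelial cell and dermal fibroblast co-culture exposed 24 h. VCAM-1 measured by ELISA; parallel SRB total-protein staining for cytotoxicity. Fitted in positive direction relative to DMSO.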

Assay [17] is described as follows: CCTE_Shafer_MEA_dev_correlation_coefficient_mean: CCTE's Neural Network Formation Assay for Mean Correlation Coefficient, Shafer Lab (AID 2284093). An outline of the steps: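 Extracellular firing from rat cortical networks on 48-well MEAs, DMSO-referenced, negative fitting direction. Compound present from plating to DIV12; mean pairwise correlation per well integrated over DIV5–12 recordings by trapezoidal AUC.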

The nature of assay [18]: CCTE_Mundy_HCI_hNP1_Casp3_7: CCTE's Caspase-Glo 3/7 Assay in human neuroprogenitor cells for Apoptosis, Mundy Lab (AID 2284240). An outline of the steps:
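Neuroepithelial-lineage stem cells from WA09 embryonic cells were treated with chemicals after 40–44 h of culture. Twenty-four hours later, caspase-3/7 activation was detected luminescently after a 30 min room-temperature reagent step, with DMSO as baseline.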

Chain of Tumor necrosis factor (Homo sapiens) (P01375 whole entry, looked up): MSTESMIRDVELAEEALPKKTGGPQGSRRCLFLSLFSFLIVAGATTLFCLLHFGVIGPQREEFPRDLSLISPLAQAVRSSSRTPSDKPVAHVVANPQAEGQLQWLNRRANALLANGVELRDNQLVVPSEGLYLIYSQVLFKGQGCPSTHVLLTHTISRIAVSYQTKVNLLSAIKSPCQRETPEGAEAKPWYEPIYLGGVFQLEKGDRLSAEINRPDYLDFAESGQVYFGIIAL

The AC50 is the concentration giving half of the maximal activity seen. Take `C=CC(=O)OCC(F)(F)C(F)(F)C(F)(F)C(F)(F)C(F)(F)C(F)(F)C(F)(F)C(F)F`: the half-maximal activity concentration (AC50) in [1] is 32.5 µM (active) and 22.7 µM (active); in assay [2] it was 46.2 µM (active); in [3], 44.8 µM (active) and 30 µM (active); in assay [4], 33.7 µM (active) and 14.4 µM (active); in assay [5] it was 30 µM (active) and 27.2 µM (active); in [6], 35.1 µM (active) and 6.23 µM (active). For the same molecule, the AC50 in assay [7] is 27.2 µM (active) and 37.2 µM (active); in [10], 18.8 µM (active); in assay [11], 30 µM (active) and 19.5 µM (active); in assay [12], 44.5 µM (active). In addition, the result in assay [2], in [8], in [9], in assay [12], in [13] and in assay [14] was inactive. Further, the outcome in [15] and in assay [16] was inactive.
Turning to `NC(=O)C(F)(F)C(F)(F)C(F)(F)C(F)(F)C(N)=O`, the outcome in assay [17], in assay [1], in assay [2], in assay [3], in [4] and in assay [6] was inactive. The result in assay [8], in assay [9], in assay [18], in [10], in assay [11] and in assay [12] was inactive. The result in assay [14], in assay [15] and in assay [16] was inactive. In addition, in [6], the AC50 is 0.221 µM (active).
For `Cc1ccc(S(=O)(=O)C(I)I)cc1`, the AC50 is 4.06 µM (active) in [1]; 2.03 µM (active) in [2]; 2.97 µM (active) in assay [3]; 2.82 µM (active) in assay [4]; 2.36 µM (active) in assay [5]; 4.64 µM (active) in [6]. Besides, the AC50 is 7.94 µM (active) in [7]; 8.3 µM (active) in assay [8]; 10.5 µM (active) in assay [9]; 2.77 µM (active) in assay [10]; 7.35 µM (active) in assay [11]; 4.47 µM (active) in [12]. In assay [14], the AC50 was 7.25 µM (active).
As for `O=C(O)C(F)(F)C(F)(F)C(F)(F)C(F)(F)C(F)(F)C(F)(F)C(F)F`, the outcome in assay [1], in assay [2], in assay [3], in [4], in assay [6] and in [7] was inactive. Besides, the outcome in assay [8], in assay [9], in assay [10], in [11], in [12] and in assay [13] was inactive. Moreover, the result in assay [14], in [15] and in assay [16] was inactive. The AC50 was 21.8 µM (active) in assay [3] and 0.232 µM (active) in assay [11].
For `CCN(CC)c1ccc(N=Nc2ccccc2)cc1`, the result in [1] and in assay [9] was inactive. Besides, the AC50 in assay [2] is 18 µM (active); in assay [3], 30.3 µM (active); in [4], 20 µM (active); in assay [5], 20 µM (active); in [6] it was 31 µM (active); in assay [7], 20 µM (active). Further, the AC50 is 20 µM (active) in assay [8]; 31 µM (active) in assay [10]; 23.8 µM (active) in [11]; 32.6 µM (active) in assay [12]; 9.37 µM (active) in assay [14].
In the case of `COC(F)(C(F)F)C(F)(F)F` (configuration not stated), the result in assay [1], in assay [2], in assay [3], in assay [4], in [5] and in [6] was inactive. Also, the result in assay [8], in assay [9], in assay [10], in assay [11], in [12] and in [14] was inactive. The outcome in assay [15] and in assay [16] was inactive. For the same molecule, in assay [11], the AC50 is 0.556 µM (active).

(Values after PubChem BioAssay (EPA / NIEHS).)
